In all, about 10,000 compounds went through this assay and about 320 (3.2%) were called active. This is one part of a sample in which actives are shown more often than they occur. Cut-off read from the data, not from the text of the source: active = CPE inhibition mostly above about 9.1% (no sharp cut-off); inactive = mostly below about 7.2%.
Assay: antivirals protecting cells from dengue CPE – CPE readout, HTS (AID 540333)
Conditions: Dengue virus CPE inhibition in host cells, at 20 µM; active compounds read high

SMILES	CPE inhibition
COc1cccc(NC(=S)NNC(=O)Cn2nc(C(F)(F)F)cc2C)c1	inactive
COc1ccc(C2CC(c3ccccc3OC(C)=O)=NN2C(=O)/C=C/c2ccccc2)cc1 (configuration not stated)	7.79% (active)
C=CCNC(=O)c1c(CSc2ccc(Cl)cc2)noc1C(=O)NCCC	0.85% (inactive)
COC(=O)C(C)Sc1ncnc2c1c(-c1ccccc1)cn2-c1ccc(OC)cc1 (configuration not stated)	2.83% (inactive)
O=C1C(Cc2ccc(Br)cc2)SC(=Nc2ccccc2)N1c1ccccc1 (configuration not stated)	12.3% (active)
O=C(CSc1ccc(Cl)cc1)Nc1ccc(-c2nc3ccccc3[nH]2)cc1	1% (inactive)
CCCCCCCNC(=O)C1(CC2CC(c3ccccc3)=NO2)CCN(C(=O)OC(C)(C)C)CC1 (configuration not stated)	14.1% (active)
CN(C)S(=O)(=O)c1cccc(NC(=O)CSc2nc3ccccc3n2-c2ccccc2)c1	6.67% (inactive)
COc1cccc(/C=C(/C#N)c2ccc(F)cc2)c1OCc1cccc(C(=O)O)c1	inactive
Cc1ccc(SCC(=O)c2c(C)[nH]c3ccccc23)cc1	inactive
CCOc1ccc(NCc2nnc(SCC(=O)Nc3nc(-c4ccccc4)cs3)n2-c2ccccc2)cc1	0.01% (inactive)
CCOc1cccc(/C=N/NC(=S)Nc2cc(S(=O)(=O)N3CCOCC3)ccc2N2CCOCC2)c1O	inactive
CN(C(=O)CSc1nc(N)c2c3c(sc2n1)CSC(C)(C)C3)c1ccccc1	9.8% (inactive)
O=C1C=C(c2cc(C(F)(F)F)cc(C(F)(F)F)c2)C[C@@H](c2ccc3c(c2)OCO3)C1	17.9% (active)
CCC(C(=O)OCC(=O)Nc1ccccc1-c1ccccc1)c1ccccc1 (configuration not stated)	4.5% (inactive)
CCC(=O)NC(c1ccccc1Cl)c1c(O)ccc2ccccc12 (configuration not stated)	4.07% (inactive)
COc1ccc2c(c1)-c1nc(/N=C/c3ccc(O)c(OC)c3)sc1CC2	1.8% (inactive)
O=C(COC(=O)c1c(Cl)ccc(Cl)c1Cl)NC(=O)NCc1ccccc1	0.78% (inactive)
COCCCN(C(=S)Nc1ccc(C)cc1Cl)C(C)c1ccncc1 (configuration not stated)	inactive
S=C(Nc1ccccc1Oc1ccccc1)Nc1cccc(Cl)c1Cl	12.8% (active)
COC(=O)c1ccc2nc(Nc3nc4ccc(F)cc4s3)sc2c1	1.64% (inactive)
COc1ccc(CCN=C(N)NS(=O)(=O)c2ccc3ccccc3c2)cc1	inactive
O=C(COC(=O)C1(c2ccccc2F)CCCC1)Nc1ncc(C(F)(F)F)cc1Cl	0.45% (inactive)

SMILES	CPE inhibition
Cc1cccc(C)c1-n1c(C)cc(/C=N\NC(=O)CC(=O)NC2CCCCC2)c1C	0.17% (inactive)
CCOc1ccc(S(=O)(=O)c2c(C(=O)c3ccc(C)cc3)cnc3cc4c(cc23)OCCO4)cc1	3.02% (inactive)
COc1ccccc1[C@@H]1C(c2cccc(Cl)c2)=NN(c2ccccc2)[C@H]1C(=O)N1CCOC1=O	19.3% (active)
CCN1CCS/C1=C/C=C/C1=[N+](CC)CCS1	0.14% (inactive)
COc1ccc([C@H]2CC(=O)C=C(c3cccc(OC)c3)C2)cc1	inactive
O=C(NC(=S)N1CCN(c2ccc(F)cc2)CC1)C12CC3CC(CC(C3)C1)C2	0.245% (inactive)
O=C(C[n+]1cc(-c2ccc(F)cc2)n2c1CCC2)Nc1nc(-c2ccccc2)cs1	0.55% (inactive)
COc1ccc(NS(=O)(=O)c2ccc(OC)c(NC(=O)CCC3CCCCC3)c2)cc1	0.695% (inactive)
CC(C)CNC(=S)Nc1ccc(S(N)(=O)=O)cc1	0.36% (inactive)
Cc1cc(C)cc(NC(=O)CSc2nc3c(oc4ccccc43)c(=O)n2-c2ccccc2)c1	0.68% (inactive)
Cc1c(Cl)cccc1NCC(=O)Nc1ccc(Cl)cc1F	4.37% (inactive)
Cc1ccc(C(=O)c2ccccc2C(=O)OCC(=O)NCCc2ccccc2)cc1	1.41% (inactive)
O=C(NC(=S)Nc1cccc(NC(=O)c2ccccc2)c1)c1cccc([N+](=O)[O-])c1	0.91% (inactive)
CC(=O)N1CCN(CC(=O)Nc2ccccc2Sc2ccccc2)CC1	0.615% (inactive)
Cc1ccc2c(c1)/C(=N/N1C(=O)c3ccccc3C1=O)C(=O)N2	inactive
O=C1C(Cc2cccc([N+](=O)[O-])c2)SC(=Nc2ccccc2)N1c1ccccc1 (configuration not stated)	2.22% (inactive)
CC1CCCC(NC(=O)COC(=O)c2cccc(NS(=O)(=O)/C=C/c3ccccc3)c2)C1C (configuration not stated)	inactive
O=C(COc1cccc2c1CCN(Cc1ccc(Br)cc1)C2=O)NCc1ccco1	13.9% (active)
O=C1NC(=O)C(CC(=O)N(Cc2cccs2)C2(C(=O)NC3CCCC3)CCCCC2)N1 (configuration not stated)	0.025% (inactive)
CCOC(=O)NC(NC(=S)Nc1ccccc1OC)C(Cl)(Cl)Cl (configuration not stated)	1.97% (inactive)
COc1ccc(NC(=O)c2cc3c(s2)CCC(C)C3)cc1S(=O)(=O)N1CCOCC1 (configuration not stated)	16.7% (active)
COc1ccc(NCc2ccc([N+](=O)[O-])s2)cc1	16.8% (active)
CN(CC(=O)Nc1ccc(C#N)cc1)CC(=O)Nc1ccc(N2CCOCC2)cc1	0.525% (inactive)

SMILES	CPE inhibition
O=C(COc1ccc(Cl)cc1)OCC(=O)N1CCCc2ccccc21	inactive
O=C1CN(C(=O)CSc2nnc3ccccn23)c2ccccc2N1	0.845% (inactive)
Cc1cc(-c2n[nH]c(=S)n2/N=C/c2cc([N+](=O)[O-])ccc2Cl)n[nH]1	10.9% (active)
O=C(CSc1nc2ccccc2s1)NC1CCCc2ccccc21 (configuration not stated)	0.775% (inactive)
O=C(CON=C1c2ccccc2-c2ccccc21)NC12CC3CC(CC(C3)C1)C2	6.95% (inactive)
Cn1c(SCC(=O)N2c3ccccc3CCc3ccccc32)nnc1-c1ccc(O)cc1	inactive
O=C(NC1CCCC1)C(NS(=O)(=O)c1ccc(Br)s1)c1ccccc1 (configuration not stated)	0.805% (inactive)
Cc1cc(-c2n[nH]c(=S)n2/N=C/c2ccccc2[N+](=O)[O-])n[nH]1	0.73% (inactive)
O=C(Oc1ccccc1C(=O)Nc1ccccc1)c1ccccc1Br	1.84% (inactive)
C/C(=N\NC(=O)CN(c1ccccc1Br)S(C)(=O)=O)c1ccc2c(c1)OCCO2	0.855% (inactive)
CCCSc1nnc(CNC(=O)C23CC4CC(CC(C4)C2)C3)n1Cc1ccccc1	7.14% (inactive)
CN(C)S(=O)(=O)c1cccc(NC(=O)CCSc2ccc(Cl)cc2)c1	inactive
CCCCCC[n+]1c(-c2ccccc2)csc1Nc1ccccc1	7.19% (inactive)
Cc1ccc(N=Nc2ccc(O)c3ncccc23)cc1	0.345% (inactive)
CC(C)C(=O)NC(=S)Nc1nnn(C)n1	inactive
Cc1ccc(NC(=O)Cc2ccc(Cl)c(Cl)c2)cc1S(=O)(=O)N(C)C	11.7% (active)
CC(C)(C)C1CCC(=NNC(=O)CN(c2ccccc2)S(=O)(=O)c2ccccc2[N+](=O)[O-])CC1 (configuration not stated)	inactive
O=S(=O)(Nc1cccc2c1CCCC2)c1ccc(Cl)cc1	21.1% (active)
CCCn1c(SC(C(=O)Nc2cccc(OC)c2)c2ccccc2)nc2ccccc2c1=O (configuration not stated)	0.175% (inactive)
Cc1ccc(S(=O)(=O)NCCC(c2ccccc2)c2ccco2)cc1 (configuration not stated)	inactive
CCOC(=O)C1=C(C)N(Cc2ccccc2)C(=O)NC1c1ccccc1OS(=O)(=O)c1ccccc1[N+](=O)[O-] (configuration not stated)	14.2% (active)
CC12CCC(C(=O)N3CCCc4ccccc43)(OC1=O)C2(C)C (configuration not stated)	0.12% (inactive)
COC(C(=O)Nc1ccc(Cl)cc1C)c1ccccc1 (configuration not stated)	1.5% (inactive)

SMILES	CPE inhibition
Cn1cc(C(=O)N2CCc3ccccc32)cn1	inactive
Cc1ccc(CCNC(=O)CN(C)S(=O)(=O)c2cnc[nH]2)cc1	inactive
Cc1ccc(NCc2nc3ccccc3n2CCOc2ccccc2)cc1	14.9% (active)
COc1ccc2c(c1)C(=O)N1[C@H]3c4cc(OC)ccc4OC[C@@H]3[C@H](c3ccccc3)[C@]1(C)C(=O)N2	7.37% (inactive)
COc1cc(OC)cc(-c2c(-c3cccs3)c3cc(-c4ccc5[nH]ccc5c4)ccc3n2C)c1	4.79% (inactive)
c1cnc2cc(-c3ccsc3)ncc2c1	0.12% (inactive)
COC(=O)c1cc(NC(=S)NCc2ccc(Cl)cc2)cc(C(=O)OC)c1	13.6% (active)
Cc1c(NC2=C(Cl)C(=O)N(c3ccccc3Cl)C2=O)c(=O)n(-c2ccccc2)n1C	inactive
Cc1c(N=C2NC(=O)/C(=C/c3ccc(O)cc3)S2)c(=O)n(-c2ccccc2)n1C	0.27% (inactive)
Fc1cccc2sc(Nc3nc4ccccc4s3)nc12	0.65% (inactive)
Cc1nn(-c2ccccc2)c(C)c1/C=N/NC(=O)CSc1nnc(SCc2cccc3ccccc23)s1	4.67% (inactive)
COc1cccc(SCc2noc(C(=O)NCCCN3CCOCC3)c2C(=O)NCCCN2CCOCC2)c1	0.255% (inactive)
Cc1ccccc1NC(=O)C1CCCN1/C=C/C(=O)C(F)(F)F (configuration not stated)	inactive
COc1cc(C#Cc2c(C=O)n(C)c3ccccc23)cc(OC)c1	8.36% (active)
CC(C)c1ccccc1NC(=O)COC(=O)c1ccc(Cl)c(S(=O)(=O)N2CCCCCC2)c1	0.87% (inactive)
O=C(NNc1nc(-c2ccc(Cl)cc2)cs1)c1ccco1	inactive
Cc1ccc(Nc2nnc(SC(C)C(=O)Nc3c(C)n(C)n(-c4ccccc4)c3=O)s2)cc1 (configuration not stated)	inactive
CCNC(=O)/C(C#N)=C/c1c(N2CCN(Cc3ccc4c(c3)OCO4)CC2)nc2c(C)cccn2c1=O	inactive
Cc1ccccc1OCC(=O)N1N=C(c2cccnc2)CC1(O)C(F)(F)F (configuration not stated)	inactive
CCCS(=O)(=O)Nc1c(OC)ccc2c1c(C(=O)OCC)c(C)n2C	inactive
S=C(Nc1ccccc1Cl)N1CCCCC1	inactive
CCOC(=O)[C@H]1[C@H]2COc3ccc(Cl)cc3[C@@H]2N2C(=O)c3cc(C)ccc3NC(=O)[C@@]12C	12.9% (active)
Cc1cccc(CC(=O)N2CCN=C2SCc2ccc([N+](=O)[O-])cc2)c1	inactive

From PubChem BioAssay AID540333 (Southern Research Specialized Biocontainment Screening …, 2011)
